HCV inh – HCV inhibition; Huh7.5.1 HCVcc-Cre infection, luciferase reporter, 44 h; Potency, µM (doses to about 41.8 µM), hits mostly inhibitors; 3.4% of 340,000 active
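Infectious HCVcc-Cre (~0.5 moi) was added to cells just after compound, with cells seeded 4 h earlier at 1,000 per well. Luciferase activity after 44 h culture reported infection; substrate was incubated 15 min at room temperature before reading.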
Marburg entry inh – Marburg virus entry inhibition. Potency, µM (titrated, usually from 37.8 µM), usual class: inhibitors. Marburg virus pseudotyped entry inhibition, cell reporter. 1.8% of 300,000 active; calls by dose curve; tested in HEK293 cells
FMDV inh – foot and mouth disease virus antiviral activity. AID 1159524. 1.2% of 410,000 active. FMDV antiviral cell-based qHTS. Potency, µM (series often up to 57.9 µM), usual class: inhibitors; calls by dose curve; tested in HEK293T cells; further: read-out not given here; nearly all actives have a fitted effect of over 45% in size
Giardia FBPA inh – inhibitors of Giardia lamblia fructose-1,6-bisphosphate aldolase | purified Giardia FBPA | A8B2U2 | 0.71% of 290,000 active | AID 2451 | Potency, µM (series often up to 59.6 µM), most hits filed as inhibitors; further: nearly all actives have a fitted effect of over 55% in size
Target sequence (A8B2U2 whole entry, looked up): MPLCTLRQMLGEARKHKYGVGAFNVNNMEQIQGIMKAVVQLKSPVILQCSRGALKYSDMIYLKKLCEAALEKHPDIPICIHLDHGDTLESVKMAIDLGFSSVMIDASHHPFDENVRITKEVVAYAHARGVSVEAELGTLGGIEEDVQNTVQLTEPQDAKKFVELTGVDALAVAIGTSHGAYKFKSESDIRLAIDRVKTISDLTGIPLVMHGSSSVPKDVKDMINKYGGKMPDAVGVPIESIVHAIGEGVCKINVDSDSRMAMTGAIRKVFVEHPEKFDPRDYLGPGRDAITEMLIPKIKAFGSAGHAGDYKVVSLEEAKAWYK
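Giardia FBPA (40 nM reagent) was preincubated 10 min at RT with compound (up to 57.5 uM final), then substrate plus GAPDH/TPI/NAD/arsenate coupling system with diaphorase/resazurin was added; resorufin fluorescence (525/598 nm) was read after 20 min.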
LASV entry inh – blocks Lassa virus binding to or entry into cells. Lassa virus pseudotype entry inhibition, cell reporter. Potency, µM (titrated, usually from 37.9 µM), actives largely listed as inhibitors. 1.2% of 300,000 active. AID 540256; calls by dose curve; tested in HEK293 cells; further: nearly all actives have a fitted effect of over 50% in size
HCMV inh – human cytomegalovirus inhibition; HFF cells, HCMV-luciferase reporter, 72 h; stronger effect = lower value; activity change, negative = inhibition, % at 57.5 µM; 4.5% of 410,000 active; in the data active means activity change below about -60%; inconclusive means no clear call, values can overlap the other calls; inactive means above about -39%
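Cell-based, HFFs, 1000 cells/well, 16 h 37C; cpds in DMSO + HCMV-luc, MOI 1 PFU/cell; 72 h 37C; OneGlo luminescence after 5 min RT; norm. to buffer vs Salinomycin 10uM.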
Each line names hits and unclear results; the compound was inactive in the other large screens. An excerpt weighted towards active compounds, which were near 8.3% of everything screened. Unless noted, the call rests on the fitted dose curve; in most records, active means well fitted curve in the direction sought with a large enough effect; inconclusive means small, poorly fitted or top-dose-only effect, or another doubt; inactive means no such curve, though single readings can be large; an effect the other way counts as inactive or inconclusive.

c1ccc2c(N3CCNCC3)cccc2c1	HCV inh inconclusive, Marburg entry inh 11µM
CCN(CC)C(=O)CSc1nc(-c2ccc(C)cc2)nc2c1Cc1c(CO)cnc(C)c1O2	FMDV inh inconclusive (no result: HCV inh, Marburg entry inh, Giardia FBPA inh)
NC(CSC1(c2ccc(Cl)cc2)c2ccccc2-c2ccccc21)C(=O)O (centres undefined)	none (no result: Giardia FBPA inh)
Cc1nn2c(N3CCN(C(=O)c4ccco4)CC3)cc(C(C)(C)C)nc2c1-c1ccccc1	FMDV inh 14µM, HCMV inh -64
Cc1cc(N/N=C/c2ccc(N(C)C)cc2)nc(NCc2ccccc2)n1	HCV inh inconclusive, FMDV inh inconclusive (no result: Marburg entry inh, LASV entry inh)
Cc1nn(-c2cccc(Cl)c2)c2nc(-c3ccncc3)cc(C(=O)N3CCOCC3)c12	HCV inh 7.94µM, FMDV inh inconclusive, LASV entry inh inconclusive
c1ccc(Cc2nnc(-c3ccccc3)o2)cc1	Marburg entry inh inconclusive, HCMV inh -96
O=C1NC(=O)C(C2CCCCCC2)C(=O)N1	HCMV inh -66 (no result: Giardia FBPA inh)
COCCn1c(C)cc(C(=O)COC(=O)c2ccc(S(=O)(=O)N(C)C)cc2)c1C	HCMV inh -88 (no result: Giardia FBPA inh)
Cc1cc2n(n1)C(c1c[nH]c3ccccc13)Nc1ccccc1-2 (centres undefined)	HCV inh 4µM, Marburg entry inh inconclusive (no result: HCMV inh)
CCOC(=O)/C=C/C(=O)Nc1cccc([N+](=O)[O-])c1	HCV inh inconclusive, Marburg entry inh inconclusive, FMDV inh 25µM, LASV entry inh inconclusive (no result: HCMV inh)
O=C(Nc1ccc(Oc2cccnc2)cc1)c1ccccc1F	HCV inh inconclusive, Marburg entry inh inconclusive, HCMV inh -86
CC(=O)c1ccccc1NC(=O)COC(=O)c1ccc2c(c1)nc(C)n2-c1ccccc1	none (no result: FMDV inh, HCMV inh)
COc1cccc(-n2ccnc2SCC(=O)Nc2cccc3ccccc23)c1	none (no result: HCV inh, Marburg entry inh, Giardia FBPA inh)
O=C1c2ccccc2C(=O)c2cc(N3CCCCC3)ccc21	HCV inh inconclusive, Marburg entry inh 3.98µM, FMDV inh 10µM, LASV entry inh 3.16µM (no result: Giardia FBPA inh)
COc1cccc2c1OC[C@@H](CO)[C@H]2N(C)C(=O)Nc1ccccc1	none
C=C(CCN1C=C(C(C)=O)C(c2ccccc2)NC1=O)c1ccc(OC)cc1 (centres undefined)	none (no result: HCV inh, FMDV inh, Giardia FBPA inh, LASV entry inh, HCMV inh)
COC(=O)c1cc2oc3ccccc3c2n1Cc1nc(-c2ccccc2Cl)oc1C	none (no result: HCV inh, Giardia FBPA inh, LASV entry inh)
Cc1cc(C)c2nc(NNC(=O)c3ccc(S(=O)(=O)N4CCCCC4)cc3)sc2c1	HCV inh 6.3µM, Marburg entry inh inconclusive, LASV entry inh inconclusive, HCMV inh -96
CCOC(=O)C1=C(CS(=O)(=O)c2ccc(C)cc2)NC(=O)NC1c1ccc(C(C)C)cc1 (centres undefined)	Marburg entry inh inconclusive, LASV entry inh inconclusive (no result: HCV inh, Giardia FBPA inh)
CC(=O)OCC(NC(=O)C(COCc1ccccc1)NC(=O)OC(C)(C)C)C1OC(n2cc(C)c(=O)[nH]c2=O)C(OC(C)=O)C1OC(C)=O (centres undefined)	none (no result: HCV inh, Marburg entry inh, FMDV inh, LASV entry inh, HCMV inh)
CCN(CC)CCNC(=O)c1[nH]c2ccc(OCc3ccccc3)cc2c1C	HCV inh 10µM, Marburg entry inh inconclusive, LASV entry inh inconclusive, HCMV inh inconclusive
O=C(Nc1ccc(Br)cc1)c1cccc(N2C(=O)C3C4CCC(C4)C3C2=O)c1 (centres undefined)	HCV inh 25µM, Marburg entry inh inconclusive, FMDV inh 40µM, LASV entry inh inconclusive, HCMV inh -81
OC1CCCN(Cc2cn(Cc3ccccc3)nc2-c2cc3ccccc3o2)C1 (centres undefined)	HCV inh inconclusive, Marburg entry inh 26µM
CC1=Nc2cc(C(=O)O)ccc2Sc2ccc(C)cc21	none
CCOc1ccc(S(=O)(=O)n2c(C)nc3ccccc32)cc1	HCV inh inconclusive
CCOC(=O)CSc1nnc(Cc2ccc(OC)cc2)n1-c1ccccc1	HCMV inh -108.7
OCCNc1c2ccccc2nc2ccccc12	HCV inh inconclusive, Marburg entry inh inconclusive, HCMV inh -100.9
O=C(Nc1ccccc1OCc1cc(=O)n2ccccc2n1)c1cccc(Br)c1	none (no result: HCV inh, Marburg entry inh, Giardia FBPA inh)
CCN(CC)c1ccc(/C=C2/C(=O)ON=C2C)cc1	HCMV inh -65
Cc1ccc(S(=O)(=O)N2CCN(C(=O)c3ccccc3OCc3c(C)noc3C)CC2)cc1	HCV inh 0.56µM (no result: Marburg entry inh, Giardia FBPA inh, LASV entry inh)
Cc1ccc(-n2ccnc(NCCc3ccc(S(N)(=O)=O)cc3)c2=O)c(C)c1	none (no result: HCV inh, Marburg entry inh, Giardia FBPA inh)
Nc1nc(CN2CCN(c3ccccc3F)CC2)nc(Nc2ccc3c(c2)OCCO3)n1	FMDV inh 22.4µM
COc1ccc(S(=O)(=O)N(CC(=O)NCc2ccccc2OC)c2ccc(C)cc2)cc1	HCMV inh -68 (no result: HCV inh, Marburg entry inh, Giardia FBPA inh)
CCC(C)C(NC(=O)OC(C)(C)C)C(=O)NC1COC2CC(n3ccc(=O)[nH]c3=O)OC12 (centres undefined)	none (no result: HCV inh, Marburg entry inh, FMDV inh, LASV entry inh, HCMV inh)
CC(C(=O)N(C)C1CCS(=O)(=O)C1)N1C(=O)/C(=C/c2ccc(F)cc2)SC1=S (centres undefined)	HCMV inh inconclusive (no result: Marburg entry inh, Giardia FBPA inh, LASV entry inh)
CCc1ccc(S(=O)(=O)NCc2cccs2)cc1	HCMV inh -66 (no result: Giardia FBPA inh)
CON(C)C(=O)Nc1ccc(Br)cc1	none (no result: HCV inh, Marburg entry inh, FMDV inh, LASV entry inh, HCMV inh)
CN(C(=O)Nc1ccc(Cl)cc1Cl)[C@H]1c2cc(Br)ccc2OC[C@H]1CO	HCV inh 12.6µM, Marburg entry inh inconclusive, FMDV inh inconclusive
CC(CN1c2ccccc2Sc2ccccc21)N(C)C (centres undefined)	Marburg entry inh 1.12µM, LASV entry inh inconclusive
COc1cc(OC)c(OC)cc1/C=C/c1cc(C(=O)O)c2ccccc2n1	none (no result: Marburg entry inh, LASV entry inh)
Cc1cc(C(=O)NNc2ccc(Cl)cc2)no1	Marburg entry inh 4.5µM
NC(CSC1(c2ccc(F)cc2)c2ccccc2-c2ccccc21)C(=O)O (centres undefined)	HCMV inh -68 (no result: HCV inh, Marburg entry inh, Giardia FBPA inh, LASV entry inh)
O=C(Cc1c(Cl)cccc1Cl)OCC(=O)N1CCc2ccccc2C1	HCMV inh -101
CCCCc1ccc(-c2ccc(C)cc2O)nc1	Marburg entry inh inconclusive, LASV entry inh 10µM
COc1cc(OC)c2c(=O)cc(-c3ccccc3)oc2c1	HCV inh inconclusive (no result: Marburg entry inh, LASV entry inh)
CC[C@@]1(O)C(=O)OCc2c1cc1n(c2=O)-c2cc3ccccc3nc2C1	none (no result: HCV inh, Marburg entry inh, FMDV inh, LASV entry inh, HCMV inh)
COC(=O)c1cn(C(=O)c2ccc(C)cc2)c2ccccc12	none (no result: Marburg entry inh, LASV entry inh)
O=C(NCCc1nnc2n1CCN(CC1CC=CCC1)CC2)c1ccc(F)cc1 (centres undefined)	none (no result: HCV inh, Marburg entry inh, Giardia FBPA inh, LASV entry inh, HCMV inh)
O=C(Nc1ccccc1)c1cccc(N2C(=O)C3C4C=CC(C5CC45)C3C2=O)c1 (centres undefined)	HCV inh inconclusive, Marburg entry inh inconclusive, LASV entry inh inconclusive (no result: Giardia FBPA inh)
O=C(Nc1ccc(Oc2cccnc2)cc1)c1ccccc1Cl	HCV inh inconclusive, HCMV inh inconclusive

Screens: PubChem BioAssay, National Center for Advancing Translational Sciences (NCATS)
